Molecules are shown by their SMILES. Inconclusive results are not listed. The source made the active and inactive calls. The calls were made as follows: active = hit-call score of the fitted dose curve at least 0.9, where 1 is the maximum; inconclusive = response in the unintended direction; inactive = score below 0.9.

Sequence of human Protein Tyrosine Phosphatase Receptor Type M (PTPRM), PTPRM (gene 5797) (P28827 whole entry, looked up): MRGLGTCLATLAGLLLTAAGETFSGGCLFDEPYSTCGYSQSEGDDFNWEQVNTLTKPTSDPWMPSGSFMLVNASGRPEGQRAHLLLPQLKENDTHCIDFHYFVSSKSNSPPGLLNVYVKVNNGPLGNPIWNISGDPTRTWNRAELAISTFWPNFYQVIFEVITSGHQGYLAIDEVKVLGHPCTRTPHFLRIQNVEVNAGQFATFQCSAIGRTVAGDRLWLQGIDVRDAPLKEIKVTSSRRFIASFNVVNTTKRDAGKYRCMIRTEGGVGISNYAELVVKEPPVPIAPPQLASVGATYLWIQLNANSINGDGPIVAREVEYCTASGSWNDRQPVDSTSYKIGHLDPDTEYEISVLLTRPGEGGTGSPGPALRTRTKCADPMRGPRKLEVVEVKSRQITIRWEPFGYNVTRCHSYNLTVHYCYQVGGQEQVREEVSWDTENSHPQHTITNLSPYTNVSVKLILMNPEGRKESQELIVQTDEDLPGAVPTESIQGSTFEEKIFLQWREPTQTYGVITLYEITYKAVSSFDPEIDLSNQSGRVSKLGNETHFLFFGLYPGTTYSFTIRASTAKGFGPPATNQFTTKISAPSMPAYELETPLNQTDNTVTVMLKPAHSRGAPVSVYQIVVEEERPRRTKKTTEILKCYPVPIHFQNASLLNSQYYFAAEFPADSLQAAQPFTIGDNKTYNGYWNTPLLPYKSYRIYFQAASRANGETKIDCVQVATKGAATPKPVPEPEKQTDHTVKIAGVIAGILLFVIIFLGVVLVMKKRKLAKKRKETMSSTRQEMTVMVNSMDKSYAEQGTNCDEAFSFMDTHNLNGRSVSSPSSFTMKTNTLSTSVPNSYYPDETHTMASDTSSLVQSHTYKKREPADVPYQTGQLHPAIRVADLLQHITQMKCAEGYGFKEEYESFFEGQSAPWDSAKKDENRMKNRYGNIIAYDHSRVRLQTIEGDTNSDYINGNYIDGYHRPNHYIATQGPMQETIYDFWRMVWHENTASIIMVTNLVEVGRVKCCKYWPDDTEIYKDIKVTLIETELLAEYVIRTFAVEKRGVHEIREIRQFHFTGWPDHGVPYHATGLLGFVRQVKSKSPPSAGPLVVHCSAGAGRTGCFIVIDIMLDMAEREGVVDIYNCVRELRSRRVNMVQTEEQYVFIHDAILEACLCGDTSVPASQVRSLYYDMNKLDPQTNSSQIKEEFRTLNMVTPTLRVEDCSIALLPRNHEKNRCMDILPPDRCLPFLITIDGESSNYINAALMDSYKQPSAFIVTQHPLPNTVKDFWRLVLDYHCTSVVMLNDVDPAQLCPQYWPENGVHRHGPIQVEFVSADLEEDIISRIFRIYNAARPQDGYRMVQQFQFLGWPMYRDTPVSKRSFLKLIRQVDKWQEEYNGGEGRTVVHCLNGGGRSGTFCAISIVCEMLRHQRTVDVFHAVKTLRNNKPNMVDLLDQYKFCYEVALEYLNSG
Sequence of human Sirtuin 3 (SIRT3), SIRT3 (gene 23410) (Q9NTG7 whole entry, looked up): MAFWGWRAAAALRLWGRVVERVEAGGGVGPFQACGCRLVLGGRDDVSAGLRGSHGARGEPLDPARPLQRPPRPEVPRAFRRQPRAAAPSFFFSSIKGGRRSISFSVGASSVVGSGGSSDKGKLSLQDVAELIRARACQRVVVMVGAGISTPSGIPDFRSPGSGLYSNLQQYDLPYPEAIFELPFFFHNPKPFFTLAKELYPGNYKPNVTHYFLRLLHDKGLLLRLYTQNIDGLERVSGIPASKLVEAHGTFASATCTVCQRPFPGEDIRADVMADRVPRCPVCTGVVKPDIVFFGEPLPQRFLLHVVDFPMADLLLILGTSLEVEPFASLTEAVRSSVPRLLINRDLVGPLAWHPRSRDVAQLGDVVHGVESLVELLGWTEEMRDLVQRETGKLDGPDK

For the first experiment, the target named is human Protein Tyrosine Phosphatase Receptor Type M (PTPRM), PTPRM (gene 5797) (UniProt P28827). Nature of the experiment: NVS_ENZ_hPTPRM: NovaScreen (NVS) Enzymatic Assay for human Protein Tyrosine Phosphatase Receptor Type M (PTPRM) (AID 2283215). The procedure:
NVS_ENZ_hPTPRM is a biochemical, single-readout assay that uses extracted gene-proteins in a cell-free assay. Measurements were taken 1.33 hours after chemical dosing in a 384-well plate.NVS_ENZ_hPTPRM is one of one assay component(s) measured or calculated from the NVS_ENZ_hPTPRM assay. It is designed to make measurements of enzyme activity, a form of enzyme reporter, as detected with fluorescence intensity signals by Fluorescence and electrophoretic mobility shift technology.Data from the assay component NVS_ENZ_hPTPRM was analyzed into 1 assay endpoint. This assay endpoint, NVS_ENZ_hPTPRM, was analyzed in the positive analysis fitting direction relative to DMSO as the negative control and baseline of activity. Using a type of enzyme reporter, loss-of-signal activity can be used to understand changes in the enzymatic activity as they relate to the gene PTPRM. Furthermore, this assay endpoint can be referred to as a primary readout, because this assay has produced multiple assay endpoints where this one serves a enzymatic activity function. To generalize the intended target to other relatable targets, this assay endpoint is annotated to the phosphatase intended target family, where the subfamily is receptor tyrosine phosphatase.
Binding assays used specific radioligands (tritiated, iodinated) with non-radioactive competitive displacement ligands in agonist or antagonist protocols (as indicated) and various reference compounds and inhibitors to titrate specific binding to receptors and transporters. Most enzyme assays (CYPs, kinases, phosphatases, proteases, HDACs) used recombinant protein and specific substrates (fluorescence mostly, some colorimetric and radioactive) and inhibitors, followed by a biochemical separation of substrate and product. All assays for the biochemical HTS were initially run in duplicate at a single concentration (10 uM for CYP450 assays and 25 uM for all others). […] Each assay was run with positive and negative controls, and concurrent controls on every plate. […]
Turning to `CC/C(=C(\c1ccccc1)c1ccc(OCCN(C)C)cc1)c1ccccc1`, the half-maximal activity concentration (AC50) was 13.9 µM (active).
Turning to `O=C(c1ccc(OCCN2CCCCC2)cc1)c1c(-c2ccc(O)cc2)sc2cc(O)ccc12`, the concentration at half-maximal activity (AC50) was 37.9 µM (active).
As to `C[C@]12CC[C@@H]3c4ccc(O)cc4CC[C@H]3[C@@H]1CC[C@@H]2O`, the result was inactive.

Another experiment has as its target human Sirtuin 3 (SIRT3), SIRT3 (gene 23410) (UniProt Q9NTG7). Briefly: NVS_ENZ_hSIRT3: NovaScreen (NVS) Enzymatic Assay for human Sirtuin 3 (SIRT3) (AID 2283222). On the procedure:
NVS_ENZ_hSIRT3 is a biochemical, single-readout assay that uses extracted gene-proteins in a cell-free assay. Measurements were taken 1 hour after chemical dosing in a 384-well plate.NVS_ENZ_hSIRT3 is one of one assay component(s) measured or calculated from the NVS_ENZ_hSIRT3 assay. It is designed to make measurements of enzyme activity, a form of enzyme reporter, as detected with fluorescence intensity signals by Fluorescence and electrophoretic mobility shift technology.Data from the assay component NVS_ENZ_hSIRT3 was analyzed into 1 assay endpoint. This assay endpoint, NVS_ENZ_hSIRT3, was analyzed in the positive analysis fitting direction relative to DMSO as the negative control and baseline of activity. Using a type of enzyme reporter, loss-of-signal activity can be used to understand changes in the enzymatic activity as they relate to the gene SIRT3. Furthermore, this assay endpoint can be referred to as a primary readout, because this assay has produced multiple assay endpoints where this one serves a enzymatic activity function. To generalize the intended target to other relatable targets, this assay endpoint is annotated to the hydrolase intended target family, where the subfamily is protein deacetylase.
Binding assays used specific radioligands (tritiated, iodinated) with non-radioactive competitive displacement ligands in agonist or antagonist protocols (as indicated) and various reference compounds and inhibitors to titrate specific binding to receptors and transporters. Most enzyme assays (CYPs, kinases, phosphatases, proteases, HDACs) used recombinant protein and specific substrates (fluorescence mostly, some colorimetric and radioactive) and inhibitors, followed by a biochemical separation of substrate and product. All assays for the biochemical HTS were initially run in duplicate at a single concentration (10 uM for CYP450 assays and 25 uM for all others). […]
Take `CC/C(=C(\c1ccccc1)c1ccc(OCCN(C)C)cc1)c1ccccc1`: the call was inactive.
In the case of `O=C(c1ccc(OCCN2CCCCC2)cc1)c1c(-c2ccc(O)cc2)sc2cc(O)ccc12`, the AC50 was 17.4 µM (active).
As for `C[C@]12CC[C@@H]3c4ccc(O)cc4CC[C@H]3[C@@H]1CC[C@@H]2O`, the molecule was classed as inactive.

For the origin of these results see PubChem BioAssay (EPA / NIEHS).
